Results on 14 compounds are retold here after PubChem BioAssay (NCATS).

Each structure is given as a SMILES string. Records with an inconclusive call do not appear. Unmarked numbers belong to inactive results. Activity calls are given as the source filed them. Calls follow the shape of the dose curve; as a rule, active = well fitted cell-killing curve with a large enough effect; inconclusive = small, poorly fitted or top-dose-only effect, or effect the other way; inactive = no such curve, though single readings can be large or run the other way.

The nature of assay [1]: Quantitative High-Throughput drug screen in 47 multiple myeloma cell lines against the NCATS MIPE library collection: OCIMY7_PLB cell viability assay (AID 1918987). Also: nearly all actives have a fitted effect of over 65% in size. Summed up:
(§1)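 qHTS format: cells plated (500/well), pin-dosed with MIPE 4.0 compounds, kept 48 h at 37 °C. Readout was CellTiter-Glo luminescence, median RLU.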

A short description of assay [2]: Quantitative High-Throughput drug screen in 47 multiple myeloma cell lines against the NCATS MIPE library collection: OPM1_PLB cell viability assay (AID 1918989). Also: nearly all actives have a fitted effect of over 40% in size. Summed up: as §1
The nature of assay [3]: Quantitative High-Throughput drug screen in 47 multiple myeloma cell lines against the NCATS MIPE library collection: XG6_PLB cell viability assay (AID 1919865). Also: nearly all actives have a fitted effect of over 40% in size. Summed up: as §1
The nature of assay [4]: Quantitative High-Throughput drug screen in 47 multiple myeloma cell lines against the NCATS MIPE library collection: XG1_PLB cell viability assay (AID 1919866). Also: nearly all actives have a fitted effect of over 35% in size. Summed up: as §1
Assay [5] is described as follows: Quantitative High-Throughput drug screen in 47 multiple myeloma cell lines against the NCATS MIPE library collection: PE2_PLB cell viability assay (AID 1919869). Also: nearly all actives have a fitted effect of over 35% in size. A digest of the protocol: as §1
Assay [6] in a line: Quantitative High-Throughput drug screen in 47 multiple myeloma cell lines against the NCATS MIPE library collection: PCM6_Riken cell viability assay (AID 1919870). Also: nearly all actives have a fitted effect of over 30% in size. A digest of the protocol:
as §1

A short description of assay [7]: Quantitative High-Throughput drug screen in 47 multiple myeloma cell lines against the NCATS MIPE library collection: RPMI8226_ATCC cell viability assay (AID 1919871). Also: nearly all actives have a fitted effect of over 30% in size. A digest of the protocol: as §1
The nature of assay [8]: Quantitative High-Throughput drug screen in 47 multiple myeloma cell lines against the NCATS MIPE library collection: OPM2_DSMZ cell viability assay (AID 1919872). Also: nearly all actives have a fitted effect of over 30% in size. A digest of the protocol:
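CellTiter-Glo luminescence (ATP) after 48 h compound exposure, 37C/5% CO2; 500 cells/well; MIPE 4.0 approved/investigational drugs pinned in; DMSO = 100%, media only = 0% viability.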

Assay [9] is described as follows: Quantitative High-Throughput drug screen in 47 multiple myeloma cell lines against the NCATS MIPE library collection: KMS11_JCRBsus cell viability assay (AID 1919873). Also: nearly all actives have a fitted effect of over 50% in size. Summed up:
as §1

Assay [10] can be described thus: Quantitative High-Throughput drug screen in 47 multiple myeloma cell lines against the NCATS MIPE library collection: KMS28BM_JCRB cell viability assay (AID 1919874). Also: nearly all actives have a fitted effect of over 35% in size. A digest of the protocol: as §1
The nature of assay [11]: Quantitative High-Throughput drug screen in 47 multiple myeloma cell lines against the NCATS MIPE library collection: OCIMY5_PLB cell viability assay (AID 1918988). Also: nearly all actives have a fitted effect of over 65% in size. Summed up: as §1
Assay [12] can be described thus: Quantitative High-Throughput drug screen in 47 multiple myeloma cell lines against the NCATS MIPE library collection: SKMM1_PLB cell viability assay (AID 1919863). Also: nearly all actives have a fitted effect of over 35% in size. The note with it: SKMM1 myeloma viability, CellTiter-Glo ATP, 48 h; viability: active compounds read low. A digest of the protocol:
as §1
(ATP-based viability assays read luminescence as a measure of living cells.)

Assay [13] in a line: Quantitative High-Throughput drug screen in 47 multiple myeloma cell lines against the NCATS MIPE library collection: VP6_DJ cell viability assay (AID 1919867). Also: nearly all actives have a fitted effect of over 40% in size. A digest of the protocol:
as §1

Assay [14] is described as follows: Quantitative High-Throughput drug screen in 47 multiple myeloma cell lines against the NCATS MIPE library collection: UTMC2_PLB cell viability assay (AID 1919868). Also: nearly all actives have a fitted effect of over 55% in size. Conditions: CellTiter-Glo ATP luminescence, 48 h; viability (% of DMSO control): at 45.8 µM (top of the series). Summed up: as §1
Assay [15] is described as follows: Quantitative High-Throughput drug screen in 47 multiple myeloma cell lines against the NCATS MIPE library collection: U266_ATCC cell viability assay (AID 1919864). Also: nearly all actives have a fitted effect of over 35% in size. A digest of the protocol: as §1
Assay [16] in a line: Quantitative High-Throughput drug screen in 47 multiple myeloma cell lines against the NCATS MIPE library collection: KMS34_JCRB cell viability assay (AID 1918985). Also: nearly all actives have a fitted effect of over 40% in size. A digest of the protocol:
as §1
Potency is read from the fitted curve at half-maximal effect.

Turning to `Cc1[nH]c(=O)c(C#N)cc1-c1ccc2nccn2c1`, the Potency result in assay [1], in assay [2], in assay [3], in assay [4], in assay [5] and in assay [7] was “inactive” in each case. The Potency result in [8], in [9] and in assay [10] was “inactive” in each case. Also, in [6], the Potency is 2.64 µM (active).
Consider `CCC(C)(C)C(=O)O[C@H]1C[C@@H](C)C=C2C=C[C@H](C)[C@H](CC[C@@H]3C[C@@H](O)CC(=O)O3)[C@H]21`, for which the Potency in assay [11] is 18.7 µM (active); in [2], 8.33 µM (active); in [12], 18.7 µM (active); in assay [13] it was 16.6 µM (active); in assay [14], 14.8 µM (active); in assay [9] it was 13.2 µM (active).
Take `CC[C@H](Nc1ncnc2nc[nH]c12)c1nc2cccc(F)c2c(=O)n1-c1ccccc1`: the Potency in assay [1] was 4.69 µM (active); in assay [11], 20.9 µM (active); in [2] it was 14.8 µM (active); in assay [12], 16.6 µM (active); in assay [3] it was 13.2 µM (active); in assay [14] it was 5.9 µM (active). Also, the Potency in assay [9] is 18.7 µM (active).
`NC(=O)c1ccc(-c2nc(-c3ccc4c(c3)OCCO4)c(-c3ccccn3)[nH]2)cc1`: the Potency was 18.7 µM (active) in assay [11]; 8.33 µM (active) in assay [3]; 23.5 µM (active) in [13]; 13.2 µM (active) in assay [6]; 14.8 µM (active) in assay [8]. Moreover, the viability in assay [12] is 112%. The Potency result in assay [14], in assay [9] and in assay [10] was “inactive” each time.
With `CCOC(=O)N[C@@H]1CC[C@@H]2[C@@H](C1)C[C@H]1C(=O)O[C@H](C)[C@H]1[C@@H]2C=Cc1ccc(-c2cccc(F)c2)cn1`, the results for the Potency in assay [11], in assay [4] and in assay [7] were 23.5 µM (active), 16.6 µM (active) and 18.7 µM (active), respectively. Besides, the Potency entry in [8] is “inactive”.
Regarding `N#Cc1ccc(C(c2ccc(C#N)cc2)n2cncn2)cc1`, the Potency was 16.6 µM (active) in assay [2]; 6.62 µM (active) in assay [12]; 16.6 µM (active) in [15]; 16.6 µM (active) in assay [13]; 5.9 µM (active) in assay [7]; 9.35 µM (active) in [8]. Further, the Potency in [10] was 5.9 µM (active). The Potency result in [5] was “inactive”.
With `NNCCc1ccccc1`, the Potency result in assay [1], in assay [2], in [3], in assay [5], in assay [7] and in assay [9] was “inactive” in each case.
With `CC(=O)Oc1ccccc1C(=O)O`, the Potency entry in assay [16], in assay [2], in assay [7] and in assay [8] was “inactive” throughout. The Potency is 5.26 µM (active) in [1]; 5.26 µM (active) in [11]; 7.43 µM (active) in assay [15]; 4.69 µM (active) in assay [3]; 5.26 µM (active) in assay [6]; 10.5 µM (active) in assay [9]. Moreover, in [10], the Potency is 9.35 µM (active). The viability in [12] is 129%.
As for `COc1ccc(-c2ccc3c(N4CCOC[C@H]4C)nc(N4CCOC[C@H]4C)nc3n2)cc1CO`, the Potency was 0.0209 µM (active) in assay [16]; 0.209 µM (active) in assay [1]; 0.332 µM (active) in assay [11]; 0.0148 µM (active) in assay [2]; 0.0148 µM (active) in [12]; 0.0066 µM (active) in assay [13]. The Potency was 0.001 µM (active) in assay [14]; 0.0148 µM (active) in assay [5]; 0.0166 µM (active) in assay [6]; 0.0209 µM (active) in assay [8]; 0.0083 µM (active) in assay [10].
In the case of `N#CC[C@H](C1CCCC1)n1cc(-c2ncnc3[nH]ccc23)cn1`, the Potency in assay [1] is 18.7 µM (active); in assay [11], 20.9 µM (active); in [2] it was 6.62 µM (active); in assay [12], 6.62 µM (active); in [14], 9.35 µM (active); in assay [9] it was 20.9 µM (active). The Potency in assay [10] is 20.9 µM (active). Further, the Potency entry in assay [7] and in assay [8] was “inactive” throughout.
Regarding `CC1(C)Cc2c(-c3ccccc3)c(-c3ccc(Cl)cc3)c(CC(=O)O)n2C1`, the Potency was 20.9 µM (active) in assay [12]; 18.7 µM (active) in assay [15]; 14.8 µM (active) in assay [4]; 14.8 µM (active) in assay [13]; 16.6 µM (active) in [14]; 20.9 µM (active) in assay [5]. In addition, the figures for the Potency in assay [8], in [9] and in [10] were 23.5 µM (active), 18.7 µM (active) and 16.6 µM (active), respectively.
Turning to `Cc1ccc(NC(=O)c2cccc(C(C)(C)C#N)c2)cc1Nc1ccc2ncn(C)c(=O)c2c1`, the Potency in [1] was 0.935 µM (active); in assay [11], 16.6 µM (active); in [2], 14.8 µM (active); in [12], 1.66 µM (active); in assay [15] it was 18.7 µM (active); in assay [3] it was 5.26 µM (active). Moreover, the values for the Potency in assay [5], in assay [8] and in assay [9] were 5.9 µM (active), 16.6 µM (active) and 11.8 µM (active), respectively.
Turning to `COc1cc(Oc2ccnc3cc(OC)c(OC)cc23)ccc1NC(=O)NC(C)c1nccs1` (stereo not drawn), the Potency in assay [11] was 16.6 µM (active); in [2], 20.9 µM (active); in assay [5], 23.5 µM (active); in assay [6], 13.2 µM (active); in [7] it was 16.6 µM (active); in assay [9] it was 18.7 µM (active). Besides, the Potency in assay [10] was 9.35 µM (active). In addition, the Potency result in assay [14] is “inactive”.
With `CN(C(=O)c1ccc(F)cc1C(F)(F)F)C1CCN(c2nnc(-c3ccnn3C)c3ccccc23)CC1`, the Potency is 0.372 µM (active) in [1], 13.2 µM (active) in [4], 16.6 µM (active) in assay [13] and 18.7 µM (active) in assay [5]. For the same compound, in [2], the Potency entry was “inactive”.

One may read the viability as a read-out of living cells in per cent, often relative to untreated cells.
